Laboratory results as given in PubChem BioAssay (NCATS).
Inconclusive results are not listed. Calls of active or inactive are those of the source. Unless noted, calls follow the shape of the full dose curve.

Key:
[1] = qHTS for Inhibitors of the Functional Ribonucleoprotein Complex (vRNP) of Lassa (LASV) Arenavirus: Viability assay - alamar blue signal for LASV Primary Screen (AID 1347083; calls by dose curve; tested in HEK293 reporter line; also: nearly all actives have a fitted effect of over 80% in size; also: potency is read from the fitted curve at half-maximal effect)
[2] = qHTS for Inhibitors of the Functional Ribonucleoprotein Complex (vRNP) of Lymphocytic Choriomeningitis Arenaviruses (LCMV): Viability assay - alamar blue signal for LCMV Primary Screen (AID 1347085; calls by dose curve; tested in HEK293 reporter line; also: nearly all actives have a fitted effect of over 80% in size; also: potency is read from the fitted curve at half-maximal effect)
[3] = Primary qHTS to identify inhibitors of SARS-CoV-2 cell entry (AID 1645846); conditions: activity change, negative = inhibition: at 57.1 µM (top of the series) unless noted; also: nearly all actives have a fitted effect of over 45% in size
How it was run: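 Entry measured by luciferase signal 48 h after adding SARS-CoV-2-S pseudotyped MLV particles to HEK293-ACE2 cells preincubated 1 h with compounds. Normalisation: bald particles and spike particles.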

[4] = target: Bile acid receptor (Homo sapiens) (UniProt Q96RI1); assay: qHTS assay for small molecule agonists of farnesoid X receptor signaling (AID 588527); conditions: HEK293T FXR-UAS-bla, beta-lactamase ratio, 16 h; activation: stronger effect = higher value;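 also: 0% = vehicle basal and 100% = reference agonist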
How it was run: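 Agonist-mode beta-lactamase reporter in GeneBLAzer FXR-UAS-bla HEK293T cells, titration up to 92 uM, 16 h exposure at 37 C, CCF4 fluorescence. Response scaled to DMSO (0%) and 100 uM chenodeoxycholic acid (100%), then Hill-fitted for EC50 and efficacy.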

[5] = target: Peroxisome proliferator-activated receptor delta (Homo sapiens) (UniProt Q03181); assay: qHTS assay for small molecule agonists of peroxisome proliferator-activated receptor delta signaling (AID 588534);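 also: 0% = DMSO basal wells and 100% = positive control agonist at 10 µM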
How it was run: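 Agonist-mode qHTS; reporter cells, 5 hrs 37 C pre-incubation; compound titration, 18 hrs 37 C; CCF4 dye, 2 hrs RT; fluorescence read. EC50/efficacy via Hill fit.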

[6] = Primary qHTS for Huh7 cytotoxicity: counterscreen for inhibitors of MERS-S pseudotyped particle cell entry (AID 1479147); conditions: outcome: dose series up to 57.1 µM unless noted
[7] = Primary qHTS for Vero E6 cytotoxicity: counterscreen for inhibitors of SARS-S pseudo-typed particle cell entry (AID 1479150); conditions: outcome: dose series up to 57.1 µM unless noted
[8] = VSVG counterscreen qHTS to identify inhibitors of SARS-CoV-2 cell entry (AID 1645847); also: potency is read from the fitted curve at half-maximal effect; nearly all actives have a fitted effect of over 65% in size
How it was run: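 Luminescence read after 48 h infection at 37 C with VSV-G-pseudotyped MLV particles, following 1 h compound exposure of Expi293F cells stably expressing human ACE2; scaled between bald particle and VSV-G particle wells.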

[9] = Inducers of the Endoplasmic Reticulum Stress Response (ERSR) in human glioma: Validation (AID 504836; active = well fitted curve in the direction sought with a large enough effect; an effect the other way counts as inactive or inconclusive; also: 0% is about no effect)
How it was run: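 ERSR induction read as luciferase luminescence (Bright-Glo, 10 min at room temperature) in stably transfected human U87-MG glioma cells exposed to compounds for 16 h, using GRP78 as sensor.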

[10] = target: Alpha-galactosidase (Coffea arabica) (UniProt Q42656); assay: Counterscreen for Glucocerebrosidase Inhibitors: qHTS Assay for Coffee Bean alpha-Galactosidase at pH 4.5 (AID 957; active = well fitted curve in the direction sought with a large enough effect; an effect the other way counts as inactive or inconclusive;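 also: plate controls were enzyme alone for no effect and no enzyme for full effect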)
How it was run: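 Enzyme is added first (2 nM final), then compounds titrated from 0.7 nM to 77 uM, then 80 uM 4-methylumbelliferyl alpha-D-galactopyranoside; after 20 min at room temperature a pH 10 NaOH/glycine stop precedes fluorescence reading at 365/440 nm.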

[11] = target: Alpha-galactosidase (Coffea arabica) (UniProt Q42656); assay: Counterscreen for Glucocerebrosidase Inhibitors: qHTS Assay for Coffee Bean alpha-Galactosidase at pH 5.9 (AID 998; active = well fitted curve in the direction sought with a large enough effect; an effect the other way counts as inactive or inconclusive;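 also: plate controls were uninhibited enzyme for no effect and no-enzyme basal signal for full effect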)
How it was run: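 Fluorogenic 4-MU substrate hydrolysis, 80 uM substrate and 2 nM coffee bean alpha-galactosidase, pH 5.9 citrate buffer, 20 min at room temperature, then NaOH/glycine stop. Titration 0.7 nM–77 uM, normalized to no-enzyme and enzyme controls, AC50 via Hill equation.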

[12] = Validation screen for inhibitors of Lassa infection (AID 463096); also: % is scaled to controls: 0 for no effect and ±100 for the full control effect
[13] = Cytotoxicity counterscreen for inhibitors of SARS-CoV-2 cell entry (AID 1645845); also: nearly all actives have a fitted effect of over 50% in size
How it was run: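 ATP-content luminescence (ATPLite 1step, 15 min RT) read after 48 h compound exposure of Expi293F cells stably expressing human ACE2; normalized to cells-only wells and media-only wells.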

[14] = qHTS for differential inhibitors of proliferation of Plasmodium falciparum line 3D7 (AID 1876; active = well fitted curve in the direction sought with a large enough effect; an effect the other way counts as inactive or inconclusive; also: potency is read from the fitted curve at half-maximal effect)
[15] = Nrf2 qHTS screen for inhibitors: Validation (AID 493153; active = well fitted inhibition curve with a large enough effect in the main read-out, with a control signal flat, not every such curve was filed as active;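 as to activity change, negative = inhibition: A549 cells with ARE-driven firefly luciferase reporter reporting Nrf2 activity; % of control where 0% means no effect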); conditions: Potency: luciferase luminescence; viability change: measured here: cytotoxicity max response
How it was run: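 A549 ARE_Fluc, 5% FBS OPTI-MEM; cpd titration, 18-24 h, 37°C/5% CO2. Read 1: CellTiter-Fluor (Ex 405/Em 525), cytotox. Read 2: luciferase lum, Nrf2 activity.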

[16] = qHTS for Inhibitors of ATXN expression: Validation (AID 588378; active = well fitted curve in the direction sought with a large enough effect; an effect the other way counts as inactive or inconclusive; also: % is scaled to controls: 0 for no effect and ±100 for the full control effect; nearly all actives have a fitted effect of over 75% in size)
How it was run: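 Luciferase luminescence (Bright-Glo) from an ATXN2-FFLuc HEK293 line after 24 h compound exposure at 37 °C, preceded by a CellTiter-Fluor fluorescence viability read. Serial dilutions of a reference ATXN2 inhibitor and a luciferase inhibitor served as controls.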

[17] = qHTS assay for small molecule activators of the p53 signaling pathway (AID 651743; active = well fitted activation curve with a large enough effect in the signal ratio, not every such curve was filed as active; the % refers to the signal ratio; also: potency is read from the fitted curve at half-maximal effect); conditions: HCT-116 p53RE-bla, beta-lactamase FRET ratio, 16 h; activation: stronger effect = higher value
How it was run: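 After 16 hours compound treatment at 37 C, HCT-116 cells stably expressing p53RE-driven beta-lactamase were loaded with LiveBLAzer B/G FRET substrate for 2 hours at room temperature. Fluorescence intensity served as the p53 activation read-out.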

[18] = qHTS assay to identify small molecules that stimulate interleukin-8 (IL-8) secretion (AID 651758; active = well fitted activation curve with a large enough effect in the signal ratio; the % refers to the signal ratio; also: potency is read from the fitted curve at half-maximal effect)
How it was run: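 Secreted IL-8 measured homogeneously by TR-FRET (two labelled anti-IL-8 antibodies, 1-3 h at room temperature) after a 16 h, 37 C compound treatment of THP-1 cells at 2000 cells/well.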

[19] = target: Nuclear receptor ROR-gamma (Homo sapiens) (UniProt P51449); assay: qHTS assay for small molecule antagonists of the retinoid-related orphan receptor gamma (ROR-gamma) signaling pathway (AID 651802; active = well fitted curve in the direction sought with a large enough effect; an effect the other way counts as inactive or inconclusive; also: potency is read from the fitted curve at half-maximal effect; nearly all actives have a fitted effect of over 60% in size)
How it was run: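 Steps: cells dispensed; compound or DMSO transferred by pin tool; doxycycline added to induce the ROR response element-driven luciferase; plates held 16hr at 37C; ONE-Glo added and luminescence measured.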

[20] = target: Arylsulfatase A (Homo sapiens) (UniProt P15289); assay: qHTS screen for enhancers of Arylsulfatase A (ASA1): LOPAC Validation Assay (AID 720538; active = well fitted curve in the direction sought with a large enough effect; an effect the other way counts as inactive or inconclusive; also: 0% is about no effect)
How it was run: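 Enhancer assay in patient-derived MLD fibroblasts carrying ASA-I179S: 48 h compound exposure at 37 C, then 14 h room-temperature pNCS turnover (0.5 mM final) in lysis buffer. Read by fluorescence at 525/598 nm after NaOH stop.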

[21] = Primary qHTS for inhibitors of SARS-S pseudo-typed particle cell entry (AID 1479145); also: % is scaled to controls: 0 for no effect and ±100 for the full control effect; nearly all actives have a fitted effect of over 45% in size
[22] = Primary qHTS for inhibitors of MERS-S pseudo-typed particle cell entry (AID 1479149); also: nearly all actives have a fitted effect of over 60% in size

Chain of Alpha-galactosidase (Coffea arabica) (Q42656 whole entry, looked up): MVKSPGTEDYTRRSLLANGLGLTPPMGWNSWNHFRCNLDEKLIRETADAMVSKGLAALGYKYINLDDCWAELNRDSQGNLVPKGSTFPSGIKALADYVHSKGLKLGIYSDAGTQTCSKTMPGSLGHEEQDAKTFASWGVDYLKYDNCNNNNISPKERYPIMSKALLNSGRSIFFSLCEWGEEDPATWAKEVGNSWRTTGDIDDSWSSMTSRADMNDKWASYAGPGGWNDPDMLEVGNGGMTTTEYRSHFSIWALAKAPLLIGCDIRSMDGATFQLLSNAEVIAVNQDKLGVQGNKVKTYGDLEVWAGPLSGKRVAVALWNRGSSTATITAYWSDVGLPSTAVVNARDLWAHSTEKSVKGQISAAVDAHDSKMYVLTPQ
Chain of Peroxisome proliferator-activated receptor delta (Homo sapiens) (Q03181 whole entry, looked up): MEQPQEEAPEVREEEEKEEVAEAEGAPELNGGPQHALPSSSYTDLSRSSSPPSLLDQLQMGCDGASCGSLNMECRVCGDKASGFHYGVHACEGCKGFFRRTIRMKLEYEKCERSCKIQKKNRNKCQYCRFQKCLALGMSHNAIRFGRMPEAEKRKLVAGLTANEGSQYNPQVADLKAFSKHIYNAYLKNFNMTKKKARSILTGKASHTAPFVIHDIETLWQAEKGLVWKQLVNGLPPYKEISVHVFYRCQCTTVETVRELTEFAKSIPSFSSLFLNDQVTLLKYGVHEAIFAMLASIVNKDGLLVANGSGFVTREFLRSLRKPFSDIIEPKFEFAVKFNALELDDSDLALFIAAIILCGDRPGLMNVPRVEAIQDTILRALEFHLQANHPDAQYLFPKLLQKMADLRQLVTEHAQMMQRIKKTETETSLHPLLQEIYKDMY
Chain of Arylsulfatase A (Homo sapiens) (P15289 whole entry, looked up): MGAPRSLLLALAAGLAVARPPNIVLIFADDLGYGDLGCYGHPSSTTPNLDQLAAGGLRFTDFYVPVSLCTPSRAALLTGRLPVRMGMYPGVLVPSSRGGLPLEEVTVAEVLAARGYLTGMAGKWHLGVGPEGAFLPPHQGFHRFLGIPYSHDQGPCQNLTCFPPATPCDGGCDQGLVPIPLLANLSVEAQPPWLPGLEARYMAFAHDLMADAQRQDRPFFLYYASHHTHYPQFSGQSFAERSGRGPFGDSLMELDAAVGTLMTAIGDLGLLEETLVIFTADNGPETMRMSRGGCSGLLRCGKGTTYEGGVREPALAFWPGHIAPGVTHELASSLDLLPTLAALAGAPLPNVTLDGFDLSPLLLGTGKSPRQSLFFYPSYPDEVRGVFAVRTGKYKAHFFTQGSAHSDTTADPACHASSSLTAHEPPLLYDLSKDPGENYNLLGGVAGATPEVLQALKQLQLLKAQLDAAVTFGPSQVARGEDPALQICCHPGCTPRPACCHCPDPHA
Chain of Bile acid receptor (Homo sapiens) (Q96RI1 whole entry, looked up): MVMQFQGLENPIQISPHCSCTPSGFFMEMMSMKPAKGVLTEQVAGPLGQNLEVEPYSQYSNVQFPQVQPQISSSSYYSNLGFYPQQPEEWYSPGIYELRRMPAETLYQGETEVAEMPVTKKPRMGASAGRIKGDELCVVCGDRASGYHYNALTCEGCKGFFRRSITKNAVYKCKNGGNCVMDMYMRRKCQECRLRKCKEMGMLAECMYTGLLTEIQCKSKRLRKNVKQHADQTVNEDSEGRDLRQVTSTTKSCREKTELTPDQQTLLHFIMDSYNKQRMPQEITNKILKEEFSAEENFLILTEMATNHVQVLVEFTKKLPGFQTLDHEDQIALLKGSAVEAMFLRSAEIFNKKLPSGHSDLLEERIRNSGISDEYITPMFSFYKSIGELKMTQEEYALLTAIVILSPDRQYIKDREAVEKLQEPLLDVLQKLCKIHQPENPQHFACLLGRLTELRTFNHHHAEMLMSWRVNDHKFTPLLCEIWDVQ
Chain of Nuclear receptor ROR-gamma (Homo sapiens) (P51449 whole entry, looked up): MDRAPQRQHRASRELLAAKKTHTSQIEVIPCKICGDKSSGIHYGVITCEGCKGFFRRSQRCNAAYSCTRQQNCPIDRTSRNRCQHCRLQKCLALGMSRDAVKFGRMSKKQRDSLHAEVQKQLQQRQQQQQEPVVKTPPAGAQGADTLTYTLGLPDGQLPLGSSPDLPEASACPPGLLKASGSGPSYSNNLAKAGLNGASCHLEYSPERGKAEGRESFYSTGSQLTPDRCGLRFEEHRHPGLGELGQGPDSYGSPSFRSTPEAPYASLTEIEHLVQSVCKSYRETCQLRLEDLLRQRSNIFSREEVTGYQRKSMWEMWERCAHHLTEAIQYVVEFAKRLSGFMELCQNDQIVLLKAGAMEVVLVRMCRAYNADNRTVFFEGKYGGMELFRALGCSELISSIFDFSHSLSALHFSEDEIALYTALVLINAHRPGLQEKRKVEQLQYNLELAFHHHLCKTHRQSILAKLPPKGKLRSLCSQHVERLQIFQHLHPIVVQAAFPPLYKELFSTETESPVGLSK

O=C(Nc1cn[nH]c1-c1nc2ccc(CN3CCOCC3)cc2[nH]1)NC1CC1
active: Potency [1] 7.69 µM | Potency [2] 1.93 µM
-95.5%: activity change, negative = inhibition [3]

CN(C)c1ccc(C(=O)NCCCCCCC(=O)NO)cc1
active: Potency [1] 4.85 µM | Potency [2] 1.53 µM
inactive: Potency [3]

CC(C=CC1=C(C)CCCC1(C)C)=CC=CC(C)=CC(=O)Nc1ccc(O)cc1
inactive: activation [4] 2.75% | Potency [5]
active: Potency [1] 44.4 µM | Potency [2] 44.4 µM

COc1cc([C@@H]2c3cc4c(cc3[C@@H](O[C@@H]3O[C@@H]5CO[C@@H](C)O[C@@H]5[C@H](O)[C@@H]3O)[C@H]3COC(=O)[C@H]23)OCO4)cc(OC)c1O
inactive: outcome [6] | outcome [7]
active: Potency [1] 2.17 µM | Potency [2] 2.17 µM | Potency [8] 383 nM

O=C(c1ccc(OCCCc2cnc[nH]2)cc1)C1CC1
inactive: outcome [9] | Potency [1] | Potency [2]

CC(C)NC[C@@H](O)COc1cccc2ccccc12
inactive: outcome [10] | outcome [11] | Potency [12] | Potency [1] | Potency [2] | outcome [6] | outcome [7] | Potency [13]
-4.9%: activity change, negative = inhibition [3]

Cc1nc2c([nH]1)CCN(C(=O)c1ccc(NC(=O)c3ccccc3-c3ccccc3)cc1)c1ccccc1-2
inactive: Potency [1] | Potency [2] | outcome [6] | outcome [7]

COc1ccc(-c2nc(N3CCOCC3)c3sc(CN(C)c4ncc(C(=O)NO)cn4)cc3n2)cn1
active: Potency [1] 0.193 µM | Potency [2] 0.122 µM
inactive: Potency [3]

NC(=O)c1ncn([C@@H]2O[C@H](CO)[C@@H](O)[C@H]2O)n1
7.17%: viability change [15]
-11.7%: activity change, negative = inhibition [3]
inactive: outcome [10] | outcome [11] | Potency [12] | Potency [15] | Potency [16] | Potency [5] | Potency [20] | Potency [1] | Potency [2] | Potency [21] | outcome [6] | Potency [22] | outcome [7] | Potency [13]
active: Potency [14] 8.91 µM | Potency [17] 31.6 µM | Potency [18] 66.8 µM | Potency [19] 18.8 µM
